The record followed here is PubChem BioAssay (NCI).

Test in all cases: NCI-60 one-dose screen, 48 h (100 = growth as untreated, 0 = no growth, -100 = all killed)
Settings in all cases: 10 µM unless noted

Test [1] concerns HCT-15 colon.
Test [2] has as its system HT29 colon.
For test [3], the system named is SNB-75 CNS.
The subject of test [4] is SNB-19 CNS.
Test [5] relates to U251 CNS.
Test [6] concerns PC-3 prostate.
The subject of test [7] is SK-MEL-5 melanoma.
Test [8] concerns UACC-62 melanoma.
The subject of test [9] is LOX IMVI melanoma.
For test [10], the system named is SK-MEL-28 melanoma.
Test [11] relates to EKVX NSCLC.
Test [12] concerns SN12C renal.
Test [13] has as its system UO-31 renal.
Test [14] deals with TK-10 renal.
Test [15] has as its system ACHN renal.
Test [16] has as its system CAKI-1 renal.
In test [17] the test system is CCRF-CEM leukemia.
The test system of test [18] is MOLT-4 leukemia.
The test system of test [19] is SK-MEL-2 melanoma.
The subject of test [20] is A498 renal.

About 83,000 compounds went through this panel and 20% of them were active in at least one assay; those are over-represented in the sample as a whole.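 Single-dose data. Exposure time 48 hours. Values below 10 considered active.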 Unmarked numbers belong to inactive results. Active and inactive are the calls of the source.

For `Nc1nc(-c2cccc([N+](=O)[O-])c2)c(N=Nc2cccc([N+](=O)[O-])c2)s1`, the growth is 62% in [1]; 94.2% in test [2]; -8.63% (active) in test [3]; 20.9% in test [4]; -43% (active) in test [5]; 74.7% in test [6]. Further, the growth is 63.9% in test [7]; 54.7% in test [8]; 13.4% in test [9]; 61.3% in test [10]; 78.1% in test [11]; 22.5% in test [12]. Also, the growth is 13.5% in [13]; 7.2% (active) in test [14]; 11.5% in [15]; 34.5% in [16]; 95.2% in [17]; 112% in test [18].

With `Cc1ccc(-n2cc(/C=N/NC(=O)c3nc(N)n[nH]3)c(-c3ccc(S(C)(=O)=O)cc3)n2)cc1`, the growth in test [1] is 86.4%; in [2], 105%; in test [3], 92.2%; in test [4] it was 97.4%; in test [5], 101%; in [6] it was 96.8%. Besides, the growth is 103% in [7]; 88.5% in test [8]; 90.2% in [9]; 103% in [19]; 92.9% in test [11]; 96.6% in test [12]. The growth in test [13] was 92.6%; in test [14] it was 119%; in [15], 101%; in test [16], 92.6%; in [20] it was 97.6%; in [17], 84%. Further, in test [18], the growth was 97.9%.

For `Nc1nc(-c2cccc([N+](=O)[O-])c2)c(N=Nc2ccc([N+](=O)[O-])cc2Cl)s1`, the growth was 3.38% (active) in test [1]; 10.7% in test [2]; -1.14% (active) in test [3]; 17% in test [4]; 10.3% in test [5]; 5.14% (active) in test [6]. The growth in test [7] is -76.6% (active); in test [8], 1.4% (active); in [9] it was 14.1%; in test [10] it was 22.8%; in [11] it was 6.7% (active); in test [12], 5.24% (active). The growth is 10.5% in [13]; 22.7% in [14]; 7.06% (active) in test [15]; 4.29% (active) in test [16]; 13% in [17]; 7.78% (active) in test [18].

Take `Cc1cc2ncc(-c3cc4ccccc4c(N4CCN(C)CC4)n3)nc2cc1C`: the growth is -69.7% (active) in [1]; -60.4% (active) in test [2]; 56.1% in test [3]; 73% in test [4]; -30.9% (active) in [5]; 57.5% in test [6]. For the same compound, the growth in test [7] was 16.2%; in test [8], -46.6% (active); in test [9], -83.8% (active); in [10], -69.9% (active); in [11], 73.8%; in test [12], 31.5%. Also, the growth in test [13] was 4.16% (active); in [14] it was 67.2%; in test [15] it was -42.1% (active); in test [16] it was 30.2%; in test [17], 1.37% (active); in [18], -8.83% (active).

For `O=C(Cn1c(-c2ccccc2)nc2cc(Cl)c(Cl)cc21)N=Nc1c(O)[nH]c2ccc(Cl)cc12`, the growth in [1] was 68.7%; in [2] it was 51.4%; in test [3], 101%; in test [4], 87.8%; in test [5], 93.8%; in test [6] it was 70.8%. Also, the growth in [7] is 79.5%; in test [8], 71.7%; in test [9], 72.2%; in test [10], 66.4%; in [11] it was 75.5%; in test [12], 89.8%. For the same compound, the growth in [13] is 73.7%; in [14], 104%; in [15], 74.3%; in [16], 70.2%; in test [17], -8.19% (active); in test [18], 72.3%.

With `C[C@H]1c2[nH]c3ccccc3c2C[C@H]2C(=O)N(CCCCCCC(=O)NO)CC(=O)N21`, the growth is 99.3% in test [1]; 86.8% in [2]; 82.1% in [3]; 84.8% in test [4]; 85.2% in [5]; 77.7% in [6]. The growth in test [7] was 83%; in test [8] it was 69.6%; in [9] it was -8.74% (active); in test [19], 76.3%; in [11], 85.3%; in test [12], 88.5%. For the same compound, the growth in test [13] was 83.3%; in [14], 90.3%; in test [15], 90.1%; in test [16] it was 87.8%; in test [20], 83.2%; in [17] it was 36.9%. For the same compound, in test [18], the growth is 52.3%.

On to `O=C1[C@H]2Cc3c([nH]c4ccccc34)[C@@H](c3ccc(Cl)cc3)N2C(=O)CN1C1CCN(Cc2ccccc2)CC1`, for which the growth in test [1] is 23.7%; in test [2], 27.1%; in [3] it was 79.8%; in [4], 66.5%; in test [5] it was 63.7%; in test [6], 30.4%. For the same compound, the growth was 56.1% in test [7]; 75.4% in [8]; 17.4% in [9]; 84.7% in test [19]; 41.3% in test [11]; 45.9% in test [12]. Also, the growth in test [13] is 26.4%; in [14], 82.3%; in [15], 40.6%; in test [16], 38%; in test [20], 74.8%; in test [17] it was 43.3%. In addition, in test [18], the growth was 27.1%.

With `COc1ccc(NC(=O)Nc2ccc3c(ccn3C(=O)c3cccc(F)c3)c2)cc1`, the growth in test [1] is 71.6%; in [2] it was 64%; in test [3], 44%; in test [4], 80.8%; in test [5] it was 54.4%; in test [6], 77.4%. For the same compound, the growth in test [7] was 76.6%; in test [8], 65.9%; in test [9], 57%; in test [19], 94.5%; in test [11], 88%; in [12], 50.7%. Moreover, the growth in test [13] was 94.1%; in test [14], 103%; in [15] it was 53.9%; in [16] it was 90.1%; in [20], 88.7%; in test [17], 56.3%. Besides, the growth in test [18] is 73.2%.
